# Laboratory results as given in PubChem BioAssay AID1159580 (chemical genetic matrix, 2015).
# In all, about 5,500 compounds went through this assay and about 2,000 (36%) were called active. About 18% were inconclusive and are not listed. The list shows a part of the results. Values without a mark were called inactive. No stated cut-off is given here; in the data, active means normalized growth mostly below about 0.91 (no sharp cut-off); inconclusive means no clear call, values can overlap the other calls; inactive means mostly above about 0.92.
# Assay: chemical genetic growth profiling, strain panel (AID 1159580);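 further: tested at 20 µM; growth read once vehicle control cultures reached saturation at 30 °C; 1 = growth at the plate median or of vehicle wells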
# Conditions: growth OD
smiles,measurement,setting,value
COc1ccc(C[C@H]2NC[C@H](O)[C@H]2OC(C)=O)cc1,normalized growth,"S. cerevisiae deletion strains, locus YKL009W, strain mrt4, stronger effect = lower value",0.966
same,normalized growth,"S. cerevisiae deletion strains, locus YKL068W, stronger effect = lower value",0.998
same,normalized growth,"S. cerevisiae deletion strains, locus YKL085W, strain MDH1 (second series), stronger effect = lower value",1.01
same,normalized growth,"S. cerevisiae deletion strains, locus YKL085W, strain MDH1, stronger effect = lower value",1.01
same,normalized growth,"S. cerevisiae deletion strains, locus YKL160W, strain elf1, stronger effect = lower value",0.776 (active)
same,normalized growth,"S. cerevisiae deletion strains, locus YKL190W, strain CNB1, stronger effect = lower value",0.206 (active)
same,normalized growth,"S. cerevisiae deletion strains, locus YKR001C, strain vps1, stronger effect = lower value",0.367 (active)
same,normalized growth,"S. cerevisiae deletion strains, locus YKR026C, strain gcn3, stronger effect = lower value",0.985
same,normalized growth,"S. cerevisiae deletion strains, locus YKR091W, strain srl3, stronger effect = lower value",1
same,normalized growth,"S. cerevisiae deletion strains, locus YLL001W, strain dnm1, stronger effect = lower value",0.884 (active)
same,normalized growth,"S. cerevisiae deletion strains, locus YLL026W, stronger effect = lower value",0.807 (active)
same,normalized growth,"S. cerevisiae deletion strains, locus YLL041C, strain sdh2, stronger effect = lower value",0.986
same,normalized growth,"S. cerevisiae deletion strains, locus YLR027C, strain aat2, stronger effect = lower value",0.659 (active)
same,normalized growth,"S. cerevisiae deletion strains, locus YLR039C, strain RIC1, stronger effect = lower value",0.567 (active)
same,normalized growth,"S. cerevisiae deletion strains, locus YLR058C, strain SHM2, stronger effect = lower value",0.61 (active)
same,normalized growth,"S. cerevisiae deletion strains, locus YLR102C, strain apc9, stronger effect = lower value",1.01
same,normalized growth,"S. cerevisiae deletion strains, locus YLR113W, strain HOG1, stronger effect = lower value",0.977
same,normalized growth,"S. cerevisiae deletion strains, locus YLR221C, strain rsa3, stronger effect = lower value",0.853 (active)
same,normalized growth,"S. cerevisiae deletion strains, locus YLR258W, strain gsy2, stronger effect = lower value",0.734 (active)
same,normalized growth,"S. cerevisiae deletion strains, locus YLR262C, strain YPT6 (second series), stronger effect = lower value",0.769 (active)
same,normalized growth,"S. cerevisiae deletion strains, locus YLR262C, strain YPT6, stronger effect = lower value",0.386 (active)
same,normalized growth,"S. cerevisiae deletion strains, locus YLR268W, strain sec22, stronger effect = lower value",0.854 (active)
same,normalized growth,"S. cerevisiae deletion strains, locus YLR320W, strain mms22, stronger effect = lower value",0.957
same,normalized growth,"S. cerevisiae deletion strains, locus YLR330W, strain CHS5, stronger effect = lower value",0.87 (active)
same,normalized growth,"S. cerevisiae deletion strains, locus YLR342W, strain FKS1 (second series), stronger effect = lower value",0.126 (active)
same,normalized growth,"S. cerevisiae deletion strains, locus YLR342W, strain FKS1, stronger effect = lower value",0.412 (active)
same,normalized growth,"S. cerevisiae deletion strains, locus YLR357W, strain rsc2, stronger effect = lower value",0.826 (active)
same,normalized growth,"S. cerevisiae deletion strains, locus YLR370C, strain arc18, stronger effect = lower value",0.877 (active)
same,normalized growth,"S. cerevisiae deletion strains, locus YLR371W, strain rom2, stronger effect = lower value",0.728 (active)
same,normalized growth,"S. cerevisiae deletion strains, locus YLR384C, strain iki3, stronger effect = lower value",1
same,normalized growth,"S. cerevisiae deletion strains, locus YLR418C, strain cdc73, stronger effect = lower value",0.28 (active)
same,normalized growth,"S. cerevisiae deletion strains, locus YML016C, strain PPZ1, stronger effect = lower value",0.625 (active)
same,normalized growth,"S. cerevisiae deletion strains, locus YML032C, strain rad52, stronger effect = lower value",0.868 (active)
same,normalized growth,"S. cerevisiae deletion strains, locus YML120C, strain ndi1, stronger effect = lower value",0.98
same,normalized growth,"S. cerevisiae deletion strains, locus YML124C, strain tub3, stronger effect = lower value",0.988
same,normalized growth,"S. cerevisiae deletion strains, locus YMR058W, strain fet3, stronger effect = lower value",0.891 (active)
same,normalized growth,"S. cerevisiae deletion strains, locus YMR078C, strain ctf18, stronger effect = lower value",1.02
same,normalized growth,"S. cerevisiae deletion strains, locus YMR125W, strain sto1, stronger effect = lower value",0.862 (active)
same,normalized growth,"S. cerevisiae deletion strains, locus YMR129W, stronger effect = lower value",0.961
same,normalized growth,"S. cerevisiae deletion strains, locus YMR205C, strain PFK2, stronger effect = lower value",0.692 (active)
same,normalized growth,"S. cerevisiae deletion strains, locus YMR223W, strain ubp8, stronger effect = lower value",0.723 (active)
same,normalized growth,"S. cerevisiae deletion strains, locus YMR231W, strain pep5, stronger effect = lower value",0.752 (active)
same,normalized growth,"S. cerevisiae deletion strains, locus YMR263W, strain SAP30, stronger effect = lower value",0.852 (active)
same,normalized growth,"S. cerevisiae deletion strains, locus YMR307W, strain GAS1, stronger effect = lower value",0.237 (active)
same,normalized growth,"S. cerevisiae deletion strains, locus YNL067W, strain RPL9B, stronger effect = lower value",0.663 (active)
same,normalized growth,"S. cerevisiae deletion strains, locus YNL071W, strain lat1, stronger effect = lower value",0.975
same,normalized growth,"S. cerevisiae deletion strains, locus YNL128W, strain TEP1, stronger effect = lower value",0.353 (active)
same,normalized growth,"S. cerevisiae deletion strains, locus YNL153C, strain GIM3, stronger effect = lower value",0.62 (active)
same,normalized growth,"S. cerevisiae deletion strains, locus YNL183C, strain NPR1, stronger effect = lower value",0.97
same,normalized growth,"S. cerevisiae deletion strains, locus YNL209W, strain ssb2, stronger effect = lower value",0.74 (active)
same,normalized growth,"S. cerevisiae deletion strains, locus YNL233W, strain BNI4, stronger effect = lower value",0.582 (active)
same,normalized growth,"S. cerevisiae deletion strains, locus YNL248C, strain rpa49, stronger effect = lower value",0.745 (active)
same,normalized growth,"S. cerevisiae deletion strains, locus YNL250W, strain rad50, stronger effect = lower value",0.986
same,normalized growth,"S. cerevisiae deletion strains, locus YNL271C, strain bni1, stronger effect = lower value",0.995
same,normalized growth,"S. cerevisiae deletion strains, locus YNL298W, strain CLA4, stronger effect = lower value",0.98
same,normalized growth,"S. cerevisiae deletion strains, locus YNL307C, strain MCK1, stronger effect = lower value",0.496 (active)
same,normalized growth,"S. cerevisiae deletion strains, locus YNL322C, strain KRE1 (second series), stronger effect = lower value",1.01
same,normalized growth,"S. cerevisiae deletion strains, locus YNL322C, strain KRE1, stronger effect = lower value",0.0901 (active)
same,normalized growth,"S. cerevisiae deletion strains, locus YNR049C, strain mso1, stronger effect = lower value",1
same,normalized growth,"S. cerevisiae deletion strains, locus YNR052C, strain pop2, stronger effect = lower value",0.448 (active)
same,normalized growth,"S. cerevisiae deletion strains, locus YOL006C, strain TOP1, stronger effect = lower value",0.0919 (active)
same,normalized growth,"S. cerevisiae deletion strains, locus YOL012C, strain htz1",2.18 [resistant] (active)
same,normalized growth,"S. cerevisiae deletion strains, locus YOL147C, strain pex11, stronger effect = lower value",0.884 (active)
same,normalized growth,"S. cerevisiae deletion strains, locus YOR001W, strain rrp6, stronger effect = lower value",0.891 (active)
same,normalized growth,"S. cerevisiae deletion strains, locus YOR061W, strain CKA2, stronger effect = lower value",0.624 (active)
same,normalized growth,"S. cerevisiae deletion strains, locus YOR069W, strain VPS5, stronger effect = lower value",0.973
same,normalized growth,"S. cerevisiae deletion strains, locus YOR070C, strain gyp1, stronger effect = lower value",0.775 (active)
same,normalized growth,"S. cerevisiae deletion strains, locus YOR080W, strain dia2, stronger effect = lower value",0.952
same,normalized growth,"S. cerevisiae deletion strains, locus YOR083W, strain WHI5, stronger effect = lower value",0.657 (active)
same,normalized growth,"S. cerevisiae deletion strains, locus YOR106W, strain vam3, stronger effect = lower value",0.345 (active)
same,normalized growth,"S. cerevisiae deletion strains, locus YOR136W, strain idh2, stronger effect = lower value",0.914 (active)
same,normalized growth,"S. cerevisiae deletion strains, locus YOR144C, strain elg1, stronger effect = lower value",1.01
same,normalized growth,"S. cerevisiae deletion strains, locus YOR184W, strain ser1, stronger effect = lower value",0.463 (active)
same,normalized growth,"S. cerevisiae deletion strains, locus YOR231W, strain MKK1, stronger effect = lower value",0.954
same,normalized growth,"S. cerevisiae deletion strains, locus YOR265W, strain rbl2, stronger effect = lower value",0.851 (active)
same,normalized growth,"S. cerevisiae deletion strains, locus YOR270C, strain vph1, stronger effect = lower value",0.354 (active)
same,normalized growth,"S. cerevisiae deletion strains, locus YOR290C, strain snf2, stronger effect = lower value",0.763 (active)
same,normalized growth,"S. cerevisiae deletion strains, locus YOR316C, strain cot1, stronger effect = lower value",0.993
same,normalized growth,"S. cerevisiae deletion strains, locus YPL051W, strain arl3, stronger effect = lower value",0.738 (active)
same,normalized growth,"S. cerevisiae deletion strains, locus YPL055C, strain LGE1, stronger effect = lower value",0.0822 (active)
same,normalized growth,"S. cerevisiae deletion strains, locus YPL078C, strain atp4, stronger effect = lower value",0.919
same,normalized growth,"S. cerevisiae deletion strains, locus YPL106C, strain sse1, stronger effect = lower value",0.873
same,normalized growth,"S. cerevisiae deletion strains, locus YPL240C, strain hsp82, stronger effect = lower value",0.942
same,normalized growth,"S. cerevisiae deletion strains, locus YPL241C, strain CIN2, stronger effect = lower value",0.652 (active)
same,normalized growth,"S. cerevisiae deletion strains, locus YPL256C, strain CLN2, stronger effect = lower value",0.947
same,normalized growth,"S. cerevisiae deletion strains, locus YPR119W, strain clb2, stronger effect = lower value",1.07
same,normalized growth,"S. cerevisiae deletion strains, locus YPR141C, strain kar3, stronger effect = lower value",0.986
same,normalized growth,"S. cerevisiae deletion strains, locus YPR163C, strain tif3, stronger effect = lower value",0.718 (active)
same,normalized growth,"S. cerevisiae deletion strains, locus YPR167C, strain met16, stronger effect = lower value",0.807 (active)
same,normalized growth,"S. cerevisiae deletion strains, strain wtn01, stronger effect = lower value",0.301 (active)
same,normalized growth,"S. cerevisiae strains, strain wild type, stronger effect = lower value",0.117 (active)
